ELG1 genotoxic – genotoxicity induction in ELG1-luciferase HEK293T cells; Potency, µM (top dose mostly 46 µM), inactives show top-dose activity change, positive = activation, usual class: activators; AID 504466; 1.3% of 330,000 active; HEK293T ELG1-luciferase reporter, luminescence, 16 h; also: % of control where 0% means no effect; nearly all actives have a fitted effect of over 60% in size
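16 hr compound incubation (37 °C, 5% CO2) of HEK293T cells carrying luciferase-tagged ELG1; luciferase then measured by ONE-Glo luminescence after 30 min at RT.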
Rab9 promoter act – activators of Rab9 promoter; Huh7 Rab9 promoter-luciferase reporter, luminescence, 24 h; Potency, µM (highest dose often 9.22 µM), for the others: top-dose activation, negative = inhibition, most hits filed as activators; 2.8% of 320,000 active; also: % of control where 0% means no effect; nearly all actives have a fitted effect of over 60% in size
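Luciferase signal after 10 min detection reagent at ambient indicates Rab9 promoter upregulation; stably transfected Huh7 cells were treated 24 h with compound in DMSO at 37 °C, 5% CO2.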
SMN2 splice enh – enhancers of SMN2 splice variant expression; AID 1458; Potency, µM (doses to about 46.1 µM), without a hit: at the top dose activity change, positive = activation, most hits filed as activators; HEK293 SMN2-luciferase splicing reporter, luminescence, 30-36 h; 2.8% of 210,000 active; also: % of control where 0% means no effect; nearly all actives have a fitted effect of over 55% in size
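HEK293 cells carry an SMN2 minigene-luciferase reporter in which exon 7 inclusion puts luciferase in frame. Cells were seeded at 2000 cells/well, attached for 10-12 hours, then exposed to compounds for 30-36 hours at 37C before ONE-Glo luminescence.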
ELG1 DNA repair – inhibitors of ELG1-dependent DNA repair in HEK293T cells; HEK293T ELG1-luciferase reporter, luminescence, 16 h; DNA damage induced by 5-fluorouridine; Potency, µM (doses to about 46.1 µM), for inactives: top-dose activity change, negative = inhibition, usual class: inhibitors; 2.3% of 330,000 active; AID 504467; also: % is scaled to controls: 0 for no effect and ±100 for the full control effect; nearly all actives have a fitted effect of over 55% in size
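Luminescence from the luciferase reporter, measured 30 min after ONE-Glo reagent at room temperature, was the read-out. Beforehand, 2,000 cells per well were exposed for 16 hr at 37 °C to 5-fluorouridine together with compound or vehicle.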
NPC1 promoter act – NPC1 promoter activation; Huh7 NPC1 promoter luciferase reporter, 24 h; Potency, µM (titrated, usually from 9.22 µM), inactives show at the top dose activation, hits mostly activators; 2.4% of 320,000 active; AID 485313; also: % of control where 0% means no effect; nearly all actives have a fitted effect of over 60% in size
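Stable NPC1-promoter luciferase Huh7 line; cpd (DMSO) 24 h, 37 °C, 5% CO2; Amplite luciferase reagent 10 min RT; luminescence readout. qHTS format.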
FLuc modulator – counter-screen for miR-21 project: firefly luciferase inhibitors or activators; P08659; purified FLuc, Km substrates, luminescence inhibition; Potency, µM (top dose mostly 57.5 µM), for the others: at the highest dose activity change, negative = inhibition, hits mostly inhibitors; 6.9% of 360,000 active;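 also: plate controls were vehicle for no effect and reference inhibitor for full effect; nearly all actives have a fitted effect of over 55% in size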
Target sequence (P08659 whole entry, looked up): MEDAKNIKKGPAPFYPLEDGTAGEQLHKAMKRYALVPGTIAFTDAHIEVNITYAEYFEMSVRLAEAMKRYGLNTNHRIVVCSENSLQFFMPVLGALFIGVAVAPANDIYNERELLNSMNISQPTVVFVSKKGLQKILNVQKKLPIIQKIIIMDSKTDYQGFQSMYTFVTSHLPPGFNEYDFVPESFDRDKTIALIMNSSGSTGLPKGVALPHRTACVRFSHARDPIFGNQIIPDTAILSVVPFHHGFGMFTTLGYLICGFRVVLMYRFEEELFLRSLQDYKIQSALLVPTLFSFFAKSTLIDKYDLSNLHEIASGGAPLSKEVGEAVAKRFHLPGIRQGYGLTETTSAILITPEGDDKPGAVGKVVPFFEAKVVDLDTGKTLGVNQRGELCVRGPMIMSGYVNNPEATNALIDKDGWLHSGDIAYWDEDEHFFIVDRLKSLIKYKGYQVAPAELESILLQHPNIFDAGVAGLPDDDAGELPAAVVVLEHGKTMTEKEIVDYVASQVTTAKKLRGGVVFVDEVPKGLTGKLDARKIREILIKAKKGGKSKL
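Purified P. pyralis luciferase (10nM final) with 10uM D-luciferin and 10uM ATP (Km levels) in 50mM Tris acetate pH 7.5, 10mM Mg acetate, 0.01% Tween-20, 0.05% BSA; qHTS 6-point titration, ~60 µM downward; luminescence read.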
ELG1 FLuc counter – luciferase inhibition in cell-free luciferin readout for ELG1 hits; 3% of 350 active; Potency, µM (top dose mostly 46.1 µM), inactives show at the highest dose activity change, negative = inhibition, usual class: inhibitors; shares compounds with ELG1 DNA repair; cell-free firefly luciferase luminescence counter-screen, ViewLux; also: % is scaled to controls: 0 for no effect and ±100 for the full control effect
ELG1-Luc inh – human ELG1 repair inhibition, luciferase-tagged ELG1 confirmation; shares compounds with ELG1 DNA repair; 68% of 670 active; Potency, µM (top dose mostly 46.1 µM), inactives show at the highest dose activity change, negative = inhibition, hits mostly inhibitors; HEK293T ELG1-luciferase levels, luminescence; cells co-treated with 5-fluorouridine; also: % is scaled to controls: 0 for no effect and ±100 for the full control effect; nearly all actives have a fitted effect of over 55% in size
ELG1-Luc MMS – confirmation of human ELG1 repair inhibitors, MMS stimulated; Potency, µM (highest dose often 46.1 µM), for inactives: top-dose activity change, negative = inhibition, most hits filed as inhibitors; 53% of 670 active; HEK293T luciferase-tagged ELG1 level, MMS stimulated; shares compounds with ELG1 DNA repair; also: % is scaled to controls: 0 for no effect and ±100 for the full control effect; nearly all actives have a fitted effect of over 60% in size
ELG1 5-FU – confirmation of ELG1 repair inhibitors: viability with 5FU. Potency, µM (top dose mostly 46.1 µM), for the others: top-dose activity change, negative = viability loss, most hits filed as cytotoxic. 670 tested, under 10 active. cell viability with 5-FU, ELG1-dependent repair. shares compounds with ELG1 DNA repair. AID 624250;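 also: ELG1-luc HEK293T cells cotreated with 5-fluorouridine at 10 µM final; viability measured 16 h after compound addition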
ELG1 MMS cell – confirmation of ELG1 repair inhibitors: viability with MMS | shares compounds with ELG1 DNA repair | Cell viability with MMS, ELG1-dependent DNA repair | Potency, µM (top dose mostly 46.1 µM), for the others: at the top dose activity change, negative = viability loss, most hits filed as cytotoxic | 33% of 670 active;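 also: ELG1-luc HEK293T cells co-treated with 10 µM MMS; viability read 16 h after compound addition; % is scaled to controls: 0 for no effect and ±100 for the full control effect; nearly all actives have a fitted effect of over 60% in size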
Cell viab unstim – unstimulated viability counter-screen for ELG1 repair hits; AID 624252; shares compounds with ELG1 DNA repair; 8% of 900 active; cell viability counter-screen, unstimulated, luminescence; Potency, µM (top dose mostly 45.9 µM), for inactives: at the top dose activity change, negative = loss of viability, most hits filed as cytotoxic;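 also: compound exposure lasted 16 hours before reading; % is scaled to controls: 0 for no effect and ±100 for the full control effect; nearly all actives have a fitted effect of over 55% in size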
FLuc enzyme – inhibits purified firefly luciferase, counter-screen for ELG1 hits; 10% of 350 active; AID 624253; shares compounds with ELG1 DNA repair; Potency, µM (doses to about 57.5 µM), inactives show at the highest dose activity, negative = inhibition, actives largely listed as inhibitors; purified firefly luciferase, luminescence counter-screen; also: % is scaled to controls: 0 for no effect and ±100 for the full control effect
Numbers without * were called inactive; [ ] = another dose, or the depositor's remark. Rows were chosen to be rich in hits. Some 9.3% of all compounds tested hit in one or more screens of this group. Calls follow the shape of the dose curve; as a rule, active = well fitted curve in the direction sought with a large enough effect; inconclusive = small, poorly fitted or top-dose-only effect, or another doubt; inactive = no such curve, though single readings can be large; an effect the other way counts as inactive or inconclusive. Potency is read from the fitted curve at half-maximal effect.

Screening O=c1c2ccccc2nc(/C=C/c2ccccc2)n1-c1ccc(O)cc1 returned ELG1 genotoxic -9.9%, Rab9 promoter act -1.3%, ELG1 DNA repair inconclusive, NPC1 promoter act -0.9% and FLuc modulator -1.5%.
For C[C@]12CCC3C(CCC4=CC(O)CC[C@@]43/C=N/O)C1(O)CCC2C1=CC(=O)OC1 (some centres not stated) the results were ELG1 genotoxic -19.9%, Rab9 promoter act -39.3%, ELG1 DNA repair 1.46µM*, NPC1 promoter act -42.2%, FLuc modulator -0.4%, ELG1-Luc inh 0.996µM*, ELG1-Luc MMS 0.445µM*, ELG1 5-FU inconclusive, ELG1 MMS cell 1.25µM* and Cell viab unstim 0.499µM*.
For CCOC(=O)c1ccc(NC(=O)c2nc[nH]c2C(=O)NCCNC(=O)c2[nH]cnc2C(=O)Nc2ccc(C(=O)OCC)cc2)cc1 the results were ELG1 genotoxic -1.9%, ELG1 DNA repair 0.517µM*, ELG1 FLuc counter inconclusive, ELG1-Luc inh 0.792µM*, ELG1-Luc MMS 1.41µM*, ELG1 5-FU inconclusive, ELG1 MMS cell inconclusive, Cell viab unstim -21.2% and FLuc enzyme inconclusive.
CCOC(=O)CBr was read as SMN2 splice enh 3.6%.
`CCC(=NCCO)c1c(O)n(C2CCCCC2)c(=O)[nH]c1=O` gave ELG1 genotoxic 1.2%, Rab9 promoter act 0.1%, SMN2 splice enh -17.6%, ELG1 DNA repair inconclusive, NPC1 promoter act 6.5% and FLuc modulator 2.9%.
CCOP(=O)(OCC)C(Nc1cccc([N+](=O)[O-])c1)c1ccc(OC)cc1 (configuration not stated) was read as ELG1 genotoxic -4.2%, Rab9 promoter act -1.3%, ELG1 DNA repair inconclusive, NPC1 promoter act 2.8% and FLuc modulator -1.1%.
`CC1(C)Cc2c(c(N3CCOCC3)nc3sc4c(NCc5ccccc5)nnnc4c23)CS1` gave ELG1 genotoxic -6.5%, Rab9 promoter act -1.9%, SMN2 splice enh -8.8%, ELG1 DNA repair 13µM*, NPC1 promoter act -4.1%, FLuc modulator 5.7%, ELG1 FLuc counter 4.0%, ELG1-Luc inh 2.5µM*, ELG1-Luc MMS 15.0%, ELG1 5-FU inconclusive, ELG1 MMS cell -1.6%, Cell viab unstim -12.7% and FLuc enzyme -14.2%.
Screening CC(C)(C)OC(=O)NCc1ccc(CNC(=O)c2nc[nH]c2C(=O)NCc2ccc(CNC(=O)OC(C)(C)C)cc2)cc1 returned ELG1 genotoxic -7.4%, ELG1 DNA repair 2.91µM*, ELG1-Luc inh 4.99µM*, ELG1-Luc MMS inconclusive, ELG1 5-FU 6.9%, ELG1 MMS cell 9.2% and Cell viab unstim inconclusive.
C=C(C)C1Cc2c(ccc3c(=O)c4c(oc23)COc2cc(OC)c(OC)cc2-4)O1 (configuration not stated) was read as SMN2 splice enh -2.2%.
Screening C[C@@H]1O[C@@H](O[C@H]2C[C@@H](O)[C@]3(CO)[C@H]4[C@H](O)C[C@]5(C)[C@@H](C6COC(=O)C6)CC[C@]5(O)[C@@H]4CC[C@]3(O)C2)[C@H](O)[C@H](O)[C@H]1O (some centres not stated) returned ELG1 genotoxic -21.9%, Rab9 promoter act -36.8%, SMN2 splice enh 0.794µM*, ELG1 DNA repair 1.46µM*, NPC1 promoter act -45.5%, FLuc modulator 5.1%, ELG1 FLuc counter inconclusive, ELG1-Luc inh 2.5µM*, ELG1-Luc MMS 1.58µM*, ELG1 5-FU inconclusive, ELG1 MMS cell 3.15µM*, Cell viab unstim inconclusive and FLuc enzyme 3.0%.
Screening O=C(NCc1ccccc1)c1cccn(Cc2ccccc2)c1=O returned ELG1 genotoxic -5.9%, Rab9 promoter act -5.6%, ELG1 DNA repair -29.2%, NPC1 promoter act -0.8% and FLuc modulator -0.4%.
Screening CCOc1cccc(=NC2CCCCC2)c2c(C)n(C)c(C)c12 returned ELG1 genotoxic -8.3%, Rab9 promoter act -50.5%, ELG1 DNA repair 4.61µM*, NPC1 promoter act -34.8%, FLuc modulator -5.6%, ELG1-Luc inh inconclusive, ELG1-Luc MMS 7.91µM*, ELG1 5-FU inconclusive, ELG1 MMS cell 7.91µM* and Cell viab unstim inconclusive.
COc1ccc(NC(=O)CCc2nc(C3=CCN(Cc4cccc(C)c4)CC3)no2)c(OC)c1 was read as FLuc modulator -16.0%.
Screening O=C1C(Cl)=C(Cl)C(=O)C(Cl)=C1Cl returned SMN2 splice enh -8.0%.
C[C@@H]1O[C@H](OC2[C@@H](O)[C@H](O)C(O)[C@H](O)[C@H]2O)[C@@H](N)C[C@@H]1N=C(N)C(=O)O (some centres not stated) was read as SMN2 splice enh -1.7%[9.22 µM].

High-throughput results as filed in PubChem.
